Screening results as filed in PubChem.
In the library only some 4.6% were active in any assay of this set; here they are far more common.
TRHR ag: qHTS for Small Molecule Agonists and Allosteric Enhancers of Human TRH Receptor: Primary Screen for Agonists. Thyrotropin-releasing hormone receptor (Homo sapiens), P34981. TRHR cells, calcium flux fluo-8, FDSS agonist mode. activation, % at 2 µM. hit rate 0.18% among 360,000. AID 493084, 2011
Target sequence (P34981 whole entry, looked up): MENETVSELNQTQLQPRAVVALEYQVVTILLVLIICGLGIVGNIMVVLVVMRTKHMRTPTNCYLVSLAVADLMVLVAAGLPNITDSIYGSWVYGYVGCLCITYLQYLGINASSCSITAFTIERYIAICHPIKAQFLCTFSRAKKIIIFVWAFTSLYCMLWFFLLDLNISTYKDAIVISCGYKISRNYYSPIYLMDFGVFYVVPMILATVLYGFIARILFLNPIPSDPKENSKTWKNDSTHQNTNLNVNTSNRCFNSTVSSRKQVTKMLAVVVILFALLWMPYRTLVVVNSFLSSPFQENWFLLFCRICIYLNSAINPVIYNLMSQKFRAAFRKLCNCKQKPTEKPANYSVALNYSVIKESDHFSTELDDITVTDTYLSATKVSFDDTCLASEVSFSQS
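TRHR-expressing cells loaded with fluo-8 calcium dye; 23 nL library compound pin-transferred, kinetic FDSS fluorescence (Ex 480/Em 530) recorded about 180 s for agonist-induced calcium release, before a 10 nM TRH EC20 addition for potentiator mode.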
D1 antagonist: Antagonist of Human D 1 Dopamine Receptor: qHTS | D(1A) dopamine receptor (Homo sapiens), P21728 | activity change, negative = inhibition, % at 10 µM | HEK293 TREx D1 cells, calcium flux, dopamine EC80; stronger effect = lower value | AID 504652, 2011 | hit rate 3.2% among 360,000; in the data active = activity change below about -30%
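Kinetic fluorescence of a calcium dye serves as the read-out. D1-expressing Hek293 Trex cells, induced overnight at 30 C, are exposed to compound for 180 s before an EC80 dopamine addition, then read 180 s further.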
D1 agonist: Allosteric Agonists of the Human D1 Dopamine Receptor: qHTS; AID 504660, 2011; HEK293 T-REx D1 cells, calcium flux, agonist mode; hit rate 1% among 360,000; activation, % at 2 µM
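Agonism was scored from calcium flux recorded over 180 s (1 read/s) after pintool compound addition, following a 10-cycle baseline. Cells were inducible force-coupled HEK293 TREx D1, plated overnight at 30 C and loaded with no-wash calcium dye.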
TRHR PAM: qHTS for Small Molecule Agonists and Allosteric Enhancers of Human TRH Receptor: Primary Screen for Enhancers; AID 493056, 2011; hit rate 0.66% among 360,000; enhancement, % at 2 µM; Thyrotropin-releasing hormone receptor (Homo sapiens), P34981; TRHR cells, fluo-8 calcium fluorescence, EC20 TRH enhancement; in the data active = enhancement above about 30%
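TRHR-expressing cells loaded with fluo-8 calcium dye were read kinetically (ex 480/em 530) during compound addition, then stimulated with an EC20 of TRH (10 nM final). Enhancement of the Gq-mediated intracellular calcium response was scored.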
D1 potentiator: Potentiators of Human D1 Dopamine Receptor: qHTS. AID 504651, 2011. HEK293 TREx D1 cells, calcium flux, dopamine EC20 potentiation. potentiation, % at 10 µM. hit rate 0.036% among 360,000; in the data active = potentiation above about 30%
Each line names hits and unclear results; the compound was inactive in the other large screens; ! = a repeat was not active. Cut-off read from the data, not from the text of the source, unless noted: active = activation above about 30%; inactive = the rest.

Cc1ccc(N2CC(NC(=O)c3ccco3)CC2=O)cc1 (stereo not given)	none (no result: D1 antagonist)
Cc1ccc(-c2nn(-c3ccccc3)cc2C2CC(c3cccs3)=NN2C(=O)CCCC(=O)O)cc1 (stereo not given)	none
C#CCOCCOCCOCCNc1nc(N2CCOCC2)nc(N2CCN(C(=O)[C@H](CCCCN)n3cc([C@@H](N)C(C)CC)nn3)CC2)n1 (stereo not given in full)	D1 antagonist -35.3
Cc1nc2nncn2c(Nc2ccc(F)cc2)c1C	none
COc1ccccc1C(=O)NNC(=S)NC(=O)c1ccco1	D1 agonist 50.4
O[C@@H](c1cc(C(F)(F)F)nc2c(C(F)(F)F)cccc12)[C@H]1CCCCN1	D1 agonist 44
CCOC(=O)c1cnc2ccc(Cl)cc2c1Nc1ccc(OCC)cc1	D1 antagonist -58
CCOc1ccc(CNCCSc2nnnn2C)cc1OC	none
N/C(=N\OC(=O)COc1ccccc1Cl)c1ccccn1	none
CCN(CC)S(=O)(=O)c1cccc(NC(=O)COC(=O)/C=C/c2cccs2)c1	D1 antagonist -31
Cc1ccc(S(=O)(=O)C2(C(=O)Nc3ccc(Cl)c(C(F)(F)F)c3)CC2)cc1	none
CCN(CC)c1ccc(C2=NNC(=O)CC2C)cc1[N+](=O)[O-] (stereo not given)	D1 antagonist -44
C=CCc1cccc(/C=N/n2cnnc2)c1O	TRHR PAM 32
Cc1cc(C)c(NC(=O)Cc2ccc(-n3c(C)nc4cccnc43)cc2)c(C)c1	none
CC1CCN(c2ccc3c(c2)S(=O)(=O)c2cccc(C(=O)NC4CCCCC4)c2C3=O)CC1	TRHR ag 39, D1 antagonist -31, D1 agonist 35
CCOC(=O)c1c(NC(=O)c2ccc(Br)cc2)sc2c1CCCC2	none
COC(=O)C1CCN(c2nc3ccccc3nc2C(C#N)C(=O)OCC(C)C)CC1 (stereo not given)	none
Cc1ccc(CNC(=O)CN(C)S(=O)(=O)c2ccc3c(c2)c(=O)n(C)c(=O)n3C)cc1	none
CCCOc1ccc(/C=C2\SC(N)=NC2=O)cc1OC	D1 antagonist -42
COc1ccc(NC(=O)c2c(C)oc3ccc(O)c(CN4CCN(Cc5ccccc5)CC4)c23)cc1Cl	none
COc1ccc(N2CCN(C(=O)CCS(=O)(=O)c3cc4c(cc3Cl)NC(=O)CO4)CC2)cc1	D1 antagonist -64
Cc1nn(-c2nc(-c3ccc(F)cc3)cc(C(F)(F)F)n2)c(C)c1Br	none
COc1cc(OC)c(NC(=O)Nc2cccc(OCc3cc(=O)n4ccccc4n3)c2)cc1Cl	D1 antagonist -40.0
Cc1ccc(-c2onc(C)c2C)cc1S(=O)(=O)Nc1ccc(Cl)cn1	none
COc1ccc(OC)c(NC(=O)COc2coc(CN3CCc4ccccc43)cc2=O)c1	D1 antagonist -36
CCN(CC)C(=O)Cn1cc(C(=O)C(=O)NCCCN2CCOCC2)c2ccccc21	D1 antagonist -34
CC(C)(C)N(Cc1ccccc1)C(=O)CN1C(=O)NC2(CCCCCC2)C1=O	D1 antagonist -75 (no result: D1 potentiator)
CCN(CC)S(=O)(=O)c1cccc(NC(=O)COC(=O)c2cccs2)c1	none
CCC(=O)N1CCc2cc(Br)cc(S(=O)(=O)N3CCCC(C(=O)NCc4cccc(OC)c4)C3)c21 (stereo not given)	D1 antagonist -31
CC(=O)OCc1c(C(F)(F)F)nn(C)c1Oc1ccccc1	none
CCc1c(C(=O)N2CCCN(C)CC2)csc1C	D1 antagonist -31
CCc1noc(C)c1C(=O)Oc1ccc(N(C)S(=O)(=O)c2ccccc2)cc1	D1 agonist 36
COc1cccc(-c2nc(SCC(=O)NCC3CCCO3)c(-c3ccc(Cl)cc3)[nH]2)c1 (stereo not given)	D1 antagonist -56
COc1ccc(S(=O)(=O)N2CCCC(C(=O)O)C2)cc1 (stereo not given)	none
COc1ccc(CCNC(=S)Nc2ccccc2)cc1	D1 antagonist -36
Cc1ccc(C(=O)O)cc1NCc1ccncc1	TRHR PAM 30
O=C(O)CCC(=O)N1N=C(c2cccs2)CC1c1cn(-c2ccccc2)nc1-c1ccccc1 (stereo not given)	TRHR PAM 34
CCOc1cc2[nH]c(=O)n(CCCC(=O)N3CCN(c4ccc(OC)cc4)CC3)c(=O)c2cc1OCC	none
Cc1cccc(NC(=O)CCCc2ccccc2)c1	D1 antagonist -58
COc1ccc(Cn2ccc3nc(C)c(C(=O)N4CCN(c5ccccc5OC)CC4)cc3c2=O)cc1	D1 antagonist -33
Cc1cccc(C)c1NC(=O)CNC(=O)c1ccccc1	D1 antagonist -31 (no result: D1 potentiator)
Cc1ccc(-n2c(=O)c3ccc(C(=O)NCc4ccco4)cc3n(Cc3ccccc3Cl)c2=O)cc1	none
O=C(NCC1CCCO1)c1cccc(NC(=O)c2ccccc2)c1 (stereo not given)	D1 antagonist -31.1
c1ccc(C(c2ccccc2)N2CCN(Cc3nc(-c4cnccn4)no3)CC2)cc1	none
COC(=O)Nc1sc(C)nc1-c1ccccc1	none (no result: D1 antagonist, D1 agonist, D1 potentiator)
O=C(N=c1ccn(-c2nc3ccccc3nc2NS(=O)(=O)c2ccc(Cl)cc2)cc1)c1cccs1	none
COc1ccc(/C=C/c2nc(C#N)c(N3CCC(C(N)=O)CC3)o2)cc1OC	none
Cc1cc(N2CCCC2)c(F)cc1/C=C\[N+](=O)[O-]	D1 agonist 400
CCCC(=O)Nc1ccc2c(c1)Cc1ccccc1-2	D1 antagonist -38.2
N#C/C(=C\c1ccc(N2CCCCC2)o1)C(=O)Nc1cccc(Br)c1	TRHR ag 108, D1 agonist 428
CCCc1c(C)nc(N2CCN(c3ccc(F)cc3)CC2)[nH]c1=O	D1 antagonist -30
C#CCOCCOCCOCCNc1nc(N2CCN(C(=O)CCCCCCCCCCNC(=O)[C@H](CCC(=O)O)n3cc(CCCCCN)nn3)CC2)nc(N2CCN(C(=O)CCCCCCCCCCNC(=O)[C@@H]([C@H](C)O)n3cc(C)nn3)CC2)n1	none
c1coc(CNC2CCCCC2)c1	none
COc1ccc(/C=N/NC(=O)CO/N=C(\C)c2cccs2)cc1	none
CCOc1ccccc1CN1CCC(CO)(CCOc2ccccc2)CC1	D1 agonist 30.5
Cc1cccc2sc(N(CCCN(C)C)C(=O)c3ccc(Cl)s3)nc12	D1 agonist 36.7!
O=C(Cn1c(=O)n(-c2ccccc2)c(=O)c2ccc(C(=O)NCc3ccc4c(c3)OCO4)cc21)Nc1ccc(Br)cc1F	none
CCOc1ccc(NC(=O)Cn2cc(C(=O)c3ccc(CC)cc3)c(=O)c3ccc(C)nc32)cc1	none
COc1ccc(NC(=O)COc2nsnc2N2CCCCC2)cc1	D1 antagonist -33.7
